The list is not random: actives were taken first. Their share in the collection is about 15%.
TDP1 cell CPT: qHTS for Inhibitors of human tyrosyl-DNA phosphodiesterase 1 (TDP1): qHTS in cells in presence of CPT; chicken DT40 Tdp1-/-;hTDP1 cells + 20 nM CPT, ATP luminescence, 48 h; Potency, µM (doses to about 46.2 µM), hits mostly inhibitors; 420,000 compounds, 12% hits; AID 686979, 2013; also: nearly all actives have a fitted effect of over 55% in size
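Chicken DT40 Tdp1-/- cells complemented with human TDP1, 400 cells/well, exposed to compounds plus 20 nM camptothecin for at least 48 h at 37 C; viability read as ATP content by CellTiter-Glo luminescence.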
ALOX12 inh: Primary qHTS assay for inhibitors of human arachidonate 12S-lipoxygenase (ALOX12): Round 2. Polyunsaturated fatty acid lipoxygenase ALOX12 (Homo sapiens), P18054. purified 12hLO, xylenol orange hydroperoxide absorbance. Potency, µM (series often up to 108 µM), most hits filed as inhibitors. 580,000 compounds, 1.1% hits. AID 1671190, 2021
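Purified human 12hLO (150 nM final) in 25 mM Hepes, 0.01% Triton X-100, pH 7.0 was preincubated 15 min at room temperature with compound. Then 40 uM arachidonic acid was added, 30 min. Hydroperoxide was read by Fe-XO absorbance ratio 573/405 nm.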
DT40 TDP1 no CPT: qHTS for Inhibitors of human tyrosyl-DNA phosphodiesterase 1 (TDP1): qHTS in cells in absence of CPT; Potency, µM (series often up to 46.2 µM), most hits filed as inhibitors; DT40 Tdp1-/- hTDP1 cells, no CPT, ATP luminescence, 48 h; AID 686978, 2013; 420,000 compounds, 15% hits; also: nearly all actives have a fitted effect of over 55% in size
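Cells were dispensed at 400 per well, compounds added by pin tool, plates incubated ≥48 hr at 37 °C, then CellTiter-Glo added for 30 min at room temperature before luminescence reading. Line: DT40 Tdp1-/- complemented with hTDP1; camptothecin omitted.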
ELG1 DNA repair: qHTS screen for small molecules that inhibit ELG1-dependent DNA repair in human embryonic kidney (HEK293T) cells expressing luciferase-tagged ELG1; HEK293T ELG1-luciferase reporter, luminescence, 16 h; DNA damage induced by 5-fluorouridine; Potency, µM (highest dose often 46.1 µM), actives largely listed as inhibitors; 330,000 compounds, 2.3% hits; AID 504467, 2011; also: nearly all actives have a fitted effect of over 55% in size
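Luminescence from the luciferase reporter, measured 30 min after ONE-Glo reagent at room temperature, was the read-out. Beforehand, 2,000 cells per well were exposed for 16 hr at 37 °C to 5-fluorouridine together with compound or vehicle.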
RORg inh: qHTS for inhibitors of ROR gamma transcriptional activity; Nuclear receptor ROR-gamma (Mus musculus), P51450; Drosophila S2 Gal4-RORgamma UAS-luciferase reporter, 20 h; Potency, µM (series often up to 53.6 µM), usual class: inhibitors; 310,000 compounds, 5.4% hits; AID 2551, 2010; also: nearly all actives have a fitted effect of over 60% in size
Target sequence (P51450 whole entry, looked up, the tested form may be a part): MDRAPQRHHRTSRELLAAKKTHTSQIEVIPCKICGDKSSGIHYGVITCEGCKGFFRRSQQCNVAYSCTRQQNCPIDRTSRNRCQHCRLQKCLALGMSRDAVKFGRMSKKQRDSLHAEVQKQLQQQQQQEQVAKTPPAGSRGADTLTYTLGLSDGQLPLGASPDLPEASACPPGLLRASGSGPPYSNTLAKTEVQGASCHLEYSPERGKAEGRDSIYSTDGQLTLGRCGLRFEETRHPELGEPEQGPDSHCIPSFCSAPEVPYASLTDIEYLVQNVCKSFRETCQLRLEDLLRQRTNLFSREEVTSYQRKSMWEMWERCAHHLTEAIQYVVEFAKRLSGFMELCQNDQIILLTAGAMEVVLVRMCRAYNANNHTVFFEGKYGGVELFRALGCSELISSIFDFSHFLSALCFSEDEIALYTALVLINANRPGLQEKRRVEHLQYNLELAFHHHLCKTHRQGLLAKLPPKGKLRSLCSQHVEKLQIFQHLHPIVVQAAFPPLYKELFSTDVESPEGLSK
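Compounds are pin-transferred onto Drosophila Schneider cells expressing a copper-inducible Gal4–ROR gamma transactivation domain fusion. After 1 hr, copper sulfate is added to 700 uM final; luciferase is read 20 hr later.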
Gal4-VP16 FLuc: VP16 counterscreen qHTS for inhibitors of ROR gamma transcriptional activity; Potency, µM (doses to about 53.6 µM), usual class: inhibitors; AID 2546, 2010; Drosophila S2 Gal4-VP16 UAS-luciferase, luminescence, 20 h; 310,000 compounds, 3.5% hits;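 also: Gal4-VP16 expression switched on by copper sulfate through the metallothionein promoter; nearly all actives have a fitted effect of over 50% in size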
Hits are given with their value; [ ] = remark or other dose. Calls follow the shape of the dose curve; as a rule, active = well fitted curve in the direction sought with a large enough effect; inconclusive = small, poorly fitted or top-dose-only effect, or another doubt; inactive = no such curve, though single readings can be large; an effect the other way counts as inactive or inconclusive.

`COc1ccc(C2c3ccc(O)cc3Oc3ncn4nc(-c5ccccn5)nc4c32)cc1` (centres undefined) gave TDP1 cell CPT inactive, ALOX12 inh inactive, DT40 TDP1 no CPT inactive, ELG1 DNA repair inconclusive, RORg inh inactive and Gal4-VP16 FLuc inactive.
`Cc1ccccc1-c1ccc2c(c1)COCC(=O)N2C` gave ALOX12 inh inactive.
`O=C(N/N=C/c1ccc2c(c1)OCO2)c1sc2cccc(Cl)c2c1Cl` gave TDP1 cell CPT inconclusive, ALOX12 inh inactive, DT40 TDP1 no CPT inconclusive, ELG1 DNA repair inactive, RORg inh inconclusive and Gal4-VP16 FLuc inconclusive.
Screening COc1cccc(C(=O)Nc2ccc(NC(=O)C(C)(C)C)cn2)c1 returned TDP1 cell CPT inactive, ALOX12 inh inactive, DT40 TDP1 no CPT inactive, ELG1 DNA repair inconclusive, RORg inh 7.1µM and Gal4-VP16 FLuc 8.9µM.
Screening Cc1nnc(N2CCC(C(=O)NCCc3ccccc3)CC2)c2nn(-c3ccc(Cl)cc3)c(C)c12 returned TDP1 cell CPT 15µM, ALOX12 inh inactive and DT40 TDP1 no CPT 21µM.
For Cc1cccc(NC(=O)C2CCC(CNS(=O)(=O)c3ccc4c(c3)CCCC(=O)N4)CC2)c1C (centres undefined) the results were TDP1 cell CPT inconclusive, ALOX12 inh inactive and DT40 TDP1 no CPT inactive.
COc1ccc(C(C)=O)cc1CSCc1coc(-c2ccc(C)cc2C)n1 was read as ALOX12 inh inactive.
For COC(=O)Cc1ccc(NC(=O)c2ccccc2Cl)cc1 the results were TDP1 cell CPT inactive, ALOX12 inh inactive, DT40 TDP1 no CPT inactive, ELG1 DNA repair inconclusive, RORg inh inactive and Gal4-VP16 FLuc inactive[10 µM].
`Cc1cccc(NC(=O)C(C#N)C(=O)CCc2ccccc2)c1` (centres undefined) gave ALOX12 inh 32µM.
`COc1cccc(NC(=S)/C(=C(\[O-])c2ccc(OC(F)F)cc2)[n+]2ccccc2)c1` gave TDP1 cell CPT 13µM, ALOX12 inh inactive, DT40 TDP1 no CPT 14.6µM, ELG1 DNA repair inactive, RORg inh inactive and Gal4-VP16 FLuc inactive.
For CC(=O)N1CCc2nn(CC(=O)Nc3cccc(C)c3)c(=O)cc2C1 the results were ALOX12 inh inactive.
For Nc1ccc(Br)cc1C(=O)O the results were TDP1 cell CPT inactive, ALOX12 inh inactive, DT40 TDP1 no CPT inactive, ELG1 DNA repair inactive, RORg inh 2.8µM and Gal4-VP16 FLuc 1.4µM.
CCN(C[C@H]1N[C@@](Cc2ccccc2)(C(=O)OC)[C@H]2C(=O)N(Cc3ccccc3)C(=O)[C@@H]12)C(=O)c1ccc(F)cc1 was read as TDP1 cell CPT 16µM, ALOX12 inh inactive, DT40 TDP1 no CPT inconclusive and ELG1 DNA repair inconclusive.
C[C@@H]1CC=C[C@@H]2[C@H]1C(=O)N(Cc1ccccc1)[C@H]2c1ccccc1Br was read as TDP1 cell CPT 18.4µM, ALOX12 inh inactive, DT40 TDP1 no CPT 16.4µM, ELG1 DNA repair inconclusive, RORg inh inactive and Gal4-VP16 FLuc inconclusive.
`CCOc1ccc2[nH]c(=O)c(CN(CCCN3CCOCC3)Cc3nnnn3Cc3ccc(OC)cc3)cc2c1` gave TDP1 cell CPT inconclusive, ALOX12 inh inactive, DT40 TDP1 no CPT 20.6µM, ELG1 DNA repair inactive, RORg inh inactive and Gal4-VP16 FLuc inactive.
For CC(Oc1ccc(Br)cc1Cl)C(=O)Nc1ccncc1 (centres undefined) the results were TDP1 cell CPT 8.2µM, ALOX12 inh inactive, DT40 TDP1 no CPT 5.2µM, ELG1 DNA repair inconclusive, RORg inh inactive[1.91 µM] and Gal4-VP16 FLuc inconclusive.
`O=C(Cn1sc2ccccc2c1=O)Nc1ccc(Br)cc1` gave TDP1 cell CPT 2.31µM, ALOX12 inh inconclusive and DT40 TDP1 no CPT 2.31µM.
`Cc1ccc(N2C(=O)[C@@H]3[C@H](C2=O)[C@H]2C=CC=NN2[C@@H]3C(=O)Nc2ccc(Cl)cc2)cc1` gave TDP1 cell CPT inactive, ALOX12 inh 10µM, DT40 TDP1 no CPT inactive, ELG1 DNA repair inactive, RORg inh 10µM and Gal4-VP16 FLuc inconclusive.
CN(C)C(=O)c1cccc(-c2cnc3c(NC=O)cc(-c4ccccc4Cl)cn23)c1 was read as TDP1 cell CPT 2.6µM, ALOX12 inh inactive and DT40 TDP1 no CPT 5.2µM.
For CCC/C=C/c1ccc(CN2C(C)C(=O)N(Cc3cn(CCC4OCCCO4)nn3)CCS2(=O)=O)cc1 (centres undefined) the results were TDP1 cell CPT inconclusive, ALOX12 inh inconclusive and DT40 TDP1 no CPT 13µM.
COc1ccc(C(C(=O)NCc2ccccc2)N(C(=O)Cn2nnc3ccccc32)c2ccc(F)cc2)cc1 (centres undefined) was read as TDP1 cell CPT inconclusive, ALOX12 inh inactive and DT40 TDP1 no CPT 15µM.
O=C(c1ccc(F)c(F)c1)N1CCC2(CC1)N=C(c1cccc(Br)c1)NO2 was read as ALOX12 inh inactive.
CC(=O)N1CCN(c2ccccc2NC(=O)c2ccc(Br)o2)CC1 was read as TDP1 cell CPT inconclusive, ALOX12 inh inactive, DT40 TDP1 no CPT inactive, ELG1 DNA repair inactive, RORg inh inactive and Gal4-VP16 FLuc inactive.
Cc1ccccc1NC(=O)N1CCC(N2CCCC(C(=O)N3CCCC3)C2)CC1 (centres undefined) was read as ALOX12 inh inactive.
For CCCCn1c(SCC(=O)c2cc(C)n(C3CC3)c2C)nc2cc(S(N)(=O)=O)ccc21 the results were ALOX12 inh inactive.
For Cc1ccc(S(=O)(=O)N2CC=C(c3c(C)n(CC(=O)N4CCCC4)c4ccccc34)CC2)cc1C the results were TDP1 cell CPT inconclusive, ALOX12 inh inactive and DT40 TDP1 no CPT inconclusive.
Cc1ccc(S(=O)(=O)N2CCN(c3ncnc4sccc34)CC2)cc1C was read as TDP1 cell CPT 5.8µM, ALOX12 inh inactive, DT40 TDP1 no CPT 5.8µM and ELG1 DNA repair inconclusive.
For CC(Oc1ccc(C(C)(C)C)cc1)C(=O)Nc1cccc2cccnc12 (centres undefined) the results were ALOX12 inh inactive.
Screening CCN(CC)CCCNC(=O)C1CCN(C(=O)c2cc3sccc3n2Cc2ccc(F)cc2)CC1 returned TDP1 cell CPT inactive, ALOX12 inh inconclusive, DT40 TDP1 no CPT inactive, ELG1 DNA repair inactive, RORg inh inactive and Gal4-VP16 FLuc inactive.
For CCN1c2cc(C(=O)NCc3ccc(Cl)cc3)ccc2C(=O)N2CCCCC21 (centres undefined) the results were ALOX12 inh inactive.
For CCCc1c(C)nc2ccc(Cl)cc2c1-c1ccccc1 the results were ALOX12 inh 1.8µM.

Screens: PubChem, National Center for Advancing Translational Sciences (NCATS)
